# Measurements reported in PMC4336329 (PLoS ONE, 2015).
# Screen size: about 310,000 compounds; about 14,000 (4.5%) showed an effect of 50% or more. The effect is printed as a negative number. This is one part of a sample in which strong results are shown more often than they occur.
# Molecular target: human ether-à-go-go-related gene (hERG) potassium channel (human, UniProt Q12809)
# Assay: primary screen, population patch clamp on CHO cells stably expressing hERG; higher = less effect of the substance
# 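Note: peak tail current of the secondary pulse compared with the same well before compound.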
# Chain of human ether-à-go-go-related gene (hERG) potassium channel (Q12809 whole entry, looked up): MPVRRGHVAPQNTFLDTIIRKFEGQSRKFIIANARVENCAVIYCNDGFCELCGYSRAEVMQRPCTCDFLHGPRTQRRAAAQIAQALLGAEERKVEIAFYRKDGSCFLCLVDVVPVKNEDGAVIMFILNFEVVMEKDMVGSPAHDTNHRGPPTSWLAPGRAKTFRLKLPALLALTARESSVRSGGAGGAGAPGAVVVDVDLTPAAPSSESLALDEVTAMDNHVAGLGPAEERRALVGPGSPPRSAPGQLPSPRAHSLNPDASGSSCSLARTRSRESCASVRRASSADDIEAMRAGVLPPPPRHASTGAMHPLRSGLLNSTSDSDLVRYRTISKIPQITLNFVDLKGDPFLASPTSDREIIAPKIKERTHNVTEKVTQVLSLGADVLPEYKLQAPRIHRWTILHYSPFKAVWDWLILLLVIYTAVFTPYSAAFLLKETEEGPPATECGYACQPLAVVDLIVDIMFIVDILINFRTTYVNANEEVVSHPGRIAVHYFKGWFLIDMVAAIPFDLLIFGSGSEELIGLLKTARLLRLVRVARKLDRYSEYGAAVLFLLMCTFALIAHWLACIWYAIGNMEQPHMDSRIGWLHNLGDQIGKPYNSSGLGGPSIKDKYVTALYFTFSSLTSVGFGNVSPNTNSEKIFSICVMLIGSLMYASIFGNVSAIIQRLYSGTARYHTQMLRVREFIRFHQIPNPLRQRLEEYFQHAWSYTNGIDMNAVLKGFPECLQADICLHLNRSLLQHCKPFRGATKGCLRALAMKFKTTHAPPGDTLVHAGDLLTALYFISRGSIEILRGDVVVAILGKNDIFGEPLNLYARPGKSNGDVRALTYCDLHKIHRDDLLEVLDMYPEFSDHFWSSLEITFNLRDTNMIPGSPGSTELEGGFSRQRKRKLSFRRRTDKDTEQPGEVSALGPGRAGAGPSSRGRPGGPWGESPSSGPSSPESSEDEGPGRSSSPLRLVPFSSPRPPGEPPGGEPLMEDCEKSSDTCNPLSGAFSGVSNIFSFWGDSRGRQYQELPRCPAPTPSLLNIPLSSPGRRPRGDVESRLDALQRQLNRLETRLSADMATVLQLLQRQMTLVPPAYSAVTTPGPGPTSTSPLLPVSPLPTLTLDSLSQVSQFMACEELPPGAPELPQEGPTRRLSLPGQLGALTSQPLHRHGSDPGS
row,Compound,"hERG current change (%, negative = inhibition) at 10uM [%]"
1,CCCCCCOc1ccc(/C(C)=N/NC2=NCCN2)cc1,-19.9
2,COC(=O)C1=C(C(=O)OC)[C@@H]2N(C)c3ccccc3[C@@]23C[C@@H](C(=O)OC)N(C(=O)C2CCC2)C3=N1,-29.7
3,CC(=O)N1CCN(c2nc(-c3cccs3)nc3ccccc23)CC1,-63.2
4,Cc1ccc(C(=O)N/C(=C\c2cccs2)C(=O)N2CCOCC2)cc1C,-19
5,O=S(=O)(c1ccccc1)N1CCN(C2CCN(Cc3ccccc3)CC2)CC1,-64
6,O=C1CS/C(=N\N=C\c2ccccc2Cl)N1CC1CC1,12.3
7,COc1ccc(C(=O)/C(=C\c2ccco2)N2C=CC=CC2=C(C#N)C#N)cc1,-72
8,FC(F)(F)c1nc2ccccc2nc1N/N=C\c1ccccc1,12.3
9,O=C(Cn1ncc(N2CCCC2)c(Br)c1=O)c1ccc(Cl)cc1,-23.1
10,Cc1c(C(=O)Nc2c(F)cccc2F)sc2ncn(CC(=O)N3CCCCC3)c(=O)c12,3.98
11,Cc1cc2ccccc2c(=O)n1CC(=O)NCCC1=CCCCC1,8.01
12,N#Cc1ccc(C2=CC(=O)C[C@H](c3ccc4c(c3)OCO4)C2)cc1,-70
13,O=C1c2ccccc2C(=O)N1n1cccc1,8.7
14,COc1ccc2sc(N(CCCN(C)C)C(=O)c3ccc(S(=O)(=O)N4CCCC4)cc3)nc2c1.Cl,-43.9
15,COc1ccc(Cl)cc1Nc1nc(C)cc(C)c1C(N)=O,14.3
16,Brc1cccc(CNc2nc3ccccc3n2CCN2CCCCC2)c1,-67.8
17,CN(CC(=O)Nc1ccc(Cl)c(C(F)(F)F)c1)C(=O)C1CCC1,-14.8
18,CC(=O)c1ccc(N2CCN(C(=O)c3cc(-c4ccncc4)nc4ccc(Br)cc34)CC2)cc1,-42
19,COc1ccccc1N1CCN(C(=O)c2ccc(Cl)c(S(=O)(=O)NCc3ccco3)c2)CC1,-14.2
20,O=C(Oc1coc(CSc2nnc(NC(=O)c3cccs3)s2)cc1=O)c1ccccc1,7.37
21,Cc1noc2ncnc(N3CCCC3)c12,5.93
22,CCOC(=O)c1ccc(NCc2cccnc2)cc1,0.518
23,Clc1ccc(-n2nnnc2-c2cnc3ccc(Cl)cc3c2-c2ccccc2)cc1,5.46
24,COc1ccc(S(N)(=O)=O)cc1C(=O)NCCCN1CCN(c2ccc(C)cc2)CC1,-50.7

row,Compound,"hERG current change (%, negative = inhibition) at 10uM [%]"
1,O=C(Nc1ccc(Br)cn1)c1ccc2ccccc2c1,26.8
2,COC(=O)c1cc(Br)ccc1OC(=O)c1cccnc1,7.06
3,CCCN(CCC)CCNC(=O)c1cc2c(-c3ccc(Cl)cc3)nn(C)c2s1,-65.6
4,Cc1nc(NCc2ccc3c(c2)OCO3)c2nnn(Cc3ccccc3)c2n1,-13.9
5,CS(=O)(=O)c1ccc(C(=O)Nc2cccc(-c3nc4ccccc4[nH]3)c2)cc1,16
6,CC(C)Oc1ccc(C(=O)Nc2ccc(Cl)c(S(=O)(=O)Nc3ccc(Cl)cc3)c2)cc1,2.46
7,CCCS(=O)(=O)N1CCCC(C(=O)NCCN2CCC(Cc3ccccc3)CC2)C1 (stereo not shown),-58.2
8,Cc1ccc(C(=O)Nc2c(C)cc(-c3ccc(Cl)cc3)oc2=O)cc1,-6.18
9,COc1ccc(N2CCN(C3CCCN(C(=O)CSC)C3)CC2)cc1 (stereo not shown),3.1
10,Cn1cc(S(=O)(=O)N2CCCC2)cc1C(=O)NCc1ccc(Cl)cc1,2.02
11,CCCC(=O)Nc1ccc(C(=O)NCc2ccccn2)cc1,14.2
12,CC1CCN(C(=O)COC(=O)c2cc(Cl)cc(Cl)c2N)CC1,-19.9
13,CCOC(=O)c1ccc(NC(=O)CCc2nc(-c3ccc(Cl)cc3)no2)cc1,8.36
14,Cc1cccc(NC(=S)N2CCCN(c3ncccc3[N+](=O)[O-])CC2)c1,-16.7
15,COc1ccc(/C=N/Nc2nc(-c3ccc(Cl)cc3)cc(C(F)(F)F)n2)c(OC)c1,2.62
16,C/C(=N/O)c1cc(C(C)(C)C)c(O)c(C(C)(C)C)c1,14.6
17,OCCN1CCN(CCCN2c3ccccc3Sc3ccc(Cl)cc32)CC1,-49.3
18,Cl.N=c1sccn1CC(=O)NCCc1ccc(Cl)cc1,-26.3
19,Cc1ccc(-c2csc(NC(=O)c3cc([N+](=O)[O-])ccc3N3CCOCC3)n2)cc1,15.4
20,CCOC(=O)Cc1csc(NC(=O)c2cc(OC)cc(OC)c2)n1,-10.6
21,CC1(C)C(=O)NCCN1C(=O)CC1C(=O)NCCN1CC(c1ccccc1)c1ccccc1 (stereo not shown),12
22,CCSc1nnc2n(-c3ccc(OC)cc3)c(=O)c3c4c(sc3n12)CCCC4,-6.75
23,Cc1nn2c(NCC(C)C)c3c(nc2c1-c1ccccc1)CCC3,4.8
24,CCCN1CCN(c2ccc([N+](=O)[O-])cc2C#N)CC1,-72

row,Compound,"hERG current change (%, negative = inhibition) at 10uM [%]"
1,CCc1ccc(CN2CCCC(CCC(=O)N3CCN(c4ccccn4)CC3)C2)o1 (stereo not shown),-58.7
2,Cc1nn2c(Nc3ccccc3)c3c(nc2c1-c1ccccc1)CCC3,14.1
3,O=C(/C=C/C=C/c1ccc2c(c1)OCO2)N1CCCCC1,-8.23
4,CCOc1ccc(NC(=O)CN(C)C(=O)Cc2c(C)nc3ccccc3c2C)cc1OCC,-47
5,COc1cccc(CNC(=O)CCC2CCCN(c3cc(C)nc(N(C)C)n3)C2)c1 (stereo not shown),-62.4
6,N#CCCN1CCN(S(=O)(=O)c2ccc(S(=O)(=O)N3CCCC3)cc2)CC1,4.66
7,c1ccc(-n2cc(CNCCc3cscn3)c(-c3ccc4c(c3)OCO4)n2)cc1,-65.4
8,Cc1cc(NC(=O)CSc2nnc(-c3cccnc3)n2C2CCCCC2C)no1 (stereo not shown),3.83
9,COc1ccc(C(=O)NCCS(=O)(=O)NCCc2ccccc2)cc1,-13.2
10,CCCCN(C)CCNC(=O)c1cc2c(-c3ccccc3F)nn(C)c2s1,-48
11,COc1cc2c(cc1OC)C1(CCCC1)CNC2C.Cl (stereo not shown),-3.04
12,COc1cc(NC(=O)Nc2cccc([N+](=O)[O-])c2)cc(OC)c1,1.42
13,CCn1c(SCC(=O)N/N=C/c2ccc(O)c(OC)c2)nc2ccccc21,2.36
14,CCOc1ccc(/C=C(\C#N)C(=O)c2c(C)[nH]c3ccccc23)cc1OC,-4.5
15,Cc1cc(C)n(Cc2ccc(C(=O)Nc3ccc(Br)cc3C)o2)n1,-19.4
16,CCOC(=O)N1CCN(S(=O)(=O)c2ccc(C(=O)N(CCCN(C)C)c3nc4ccc(Cl)cc4s3)cc2)CC1.Cl,-58.4
17,COc1ccc([C@@H]2CC=C(C(=O)O)[C@H](c3ccc(F)cc3)N2S(=O)(=O)c2ccc(C)cc2)cc1OC,10.5
18,CC(C)Cn1c(N)c(C(=O)COC(=O)Cc2cccc(C(F)(F)F)c2)c(=O)n(C)c1=O,-54.5
19,Cc1cc(C)n(CC(O)Cn2ccc3ccccc32)n1 (stereo not shown),-12.5
20,Cc1ccc(N2CC(C(=O)N3CCCc4ccccc43)CC2=O)cc1 (stereo not shown),-18.8
21,O=S(=O)(Nc1cccc(F)c1)c1cccc2nsnc12,3.21
22,CN(Cc1ccccc1)Cc1c(O)ccc2ccccc12,7.65
23,COc1ccc(S(=O)(=O)N2CCOc3ccccc32)cc1,-1.55
24,COc1ccc(C(=O)N/C(=C\c2cn(C)c3ccccc23)C(=O)NCCCN2CCOCC2)cc1,4.94

row,Compound,"hERG current change (%, negative = inhibition) at 10uM [%]"
1,O=C(CN1CCN(S(=O)(=O)N2CCOCC2)CC1)Nc1cc(Cl)ccc1Cl,-55.2
2,CCC(Sc1nncn1C)C(=O)Nc1nnc(-c2ccccc2Cl)s1 (stereo not shown),-11
3,Cc1ccc(NC(=O)CCN2CCC(Cc3ccccc3)CC2)cc1,-75.1
4,COc1ccccc1/C=N/NC(=O)CC(=O)NCc1ccccc1,-2.25
5,COc1cccc(-c2cccc(NC(=O)C3CCN(Cc4ccc(CO)o4)CC3)c2)c1,-32.5
6,CCN1CCN(C(=O)/C=C/c2ccc(C)cc2)CC1,-23.1
7,CC(=O)c1cccc(NC(=O)c2ccc(-c3ccccc3[N+](=O)[O-])o2)c1,-17.4
8,CCOC(=O)c1cnc2c(OC)cccc2c1Nc1ccc2c(c1)OCCO2,-56.3
9,Cc1ccc(NC(=O)N2CCCc3ccccc32)cc1,-6.25
10,O=C(Cc1ccccc1)Nc1cccc(S(=O)(=O)N2CCCCCC2)c1,-49.1
11,O=C(Nc1ccccc1)c1ccccc1N=Cc1ccccc1O,2.2
12,Cc1ccc(CNC(=O)CCCOc2cc(=O)n(C)c3ccccc23)o1,-17.9
13,CC(=O)Nc1ccc(NC(=O)C2CCCN(C(=O)c3ccc(Cl)cc3)C2)cc1 (stereo not shown),6.47
14,CC(C(=O)O)n1nc2ccccc2n1 (stereo not shown),21.4
15,Cc1cccc(C)c1OCc1cc(C(=O)N(C)Cc2nc3ccccc3[nH]2)no1,-70.6
16,O=C(O)C(=O)O.O=[N+]([O-])c1cccc(CN2CCN(Cc3ccc(Cl)cc3)CC2)c1,-70.8
17,COc1cc(/C=N\Nc2nc3ccccc3[nH]2)cc(OC)c1OC,-19.8
18,CCOC(=O)c1cccc(Nc2ncnc3ccc(C)cc23)c1,-59.3
19,O=C(Nc1cccnc1)/C(N=Nc1ccc(Cl)c(C(F)(F)F)c1)=C(\O)c1ccccc1,29.3
20,Cn1c(CN2CCN(c3cccc(Cl)c3)CC2)nc2ccccc21,-44.7
21,CC1CCc2[nH]c3ccc(C(=O)N(C)CC(=O)Nc4ccccc4C(F)(F)F)cc3c2C1 (stereo not shown),4.13
22,COc1ccc(NC(=O)CSc2nnc(-c3ccccn3)n2N)cc1Cl,-2.27
